# Reference: PubChem BioAssay AID1347418 (Sanford-Burnham Center for Chemical Genomics, 2020)
# Hit rate of the full screen: of about 1,300 compounds, about 750 (58%) were called active. This is one part of the list. Values without a mark were called inactive.
# Biological target: Sulfhydryl oxidase 1 (Homo sapiens) (UniProt O00391)
# Test: QSOX1 enzyme inhibitors, primary screen, biochemical, ROS-Glo H2O2 luminescence, HTS (AID 1347418)
# Conditions: recombinant QSOX1, ROS-Glo H2O2 luminescence; at 12.5 µM; hits give high values; active = any value above zero
# Sulfhydryl oxidase 1 (Homo sapiens), sequence (O00391 whole entry, looked up): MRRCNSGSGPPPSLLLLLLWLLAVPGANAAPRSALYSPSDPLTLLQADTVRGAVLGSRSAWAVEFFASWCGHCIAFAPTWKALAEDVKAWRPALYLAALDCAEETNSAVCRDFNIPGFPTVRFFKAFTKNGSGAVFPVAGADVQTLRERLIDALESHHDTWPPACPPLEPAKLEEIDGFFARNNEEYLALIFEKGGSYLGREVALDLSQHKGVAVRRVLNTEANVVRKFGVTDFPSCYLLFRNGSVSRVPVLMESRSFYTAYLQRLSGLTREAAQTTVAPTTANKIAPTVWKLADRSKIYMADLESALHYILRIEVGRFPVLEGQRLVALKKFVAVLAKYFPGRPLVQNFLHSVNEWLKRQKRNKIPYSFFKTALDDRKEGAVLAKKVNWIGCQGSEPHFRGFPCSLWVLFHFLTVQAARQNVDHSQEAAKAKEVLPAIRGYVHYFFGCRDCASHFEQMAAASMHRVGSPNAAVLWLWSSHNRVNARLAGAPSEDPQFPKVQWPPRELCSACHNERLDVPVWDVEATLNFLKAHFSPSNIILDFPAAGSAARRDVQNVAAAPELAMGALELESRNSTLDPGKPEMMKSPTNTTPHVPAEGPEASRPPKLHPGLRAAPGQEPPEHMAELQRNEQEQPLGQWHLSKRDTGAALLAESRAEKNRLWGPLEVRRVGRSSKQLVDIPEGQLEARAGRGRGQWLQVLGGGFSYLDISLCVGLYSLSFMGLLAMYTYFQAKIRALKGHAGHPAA
row,SMILES,inhibition
1,CC(C)NCC(O)c1cc(O)cc(O)c1 (stereo unspecified),-2.6%
2,CC(=O)[C@H]1CC[C+]2C3CC=C4C[C@@H](OS(=O)(=O)[O-])CC[C@]4(C)C3CC[C@@]21C (stereo partly specified),1.8% (active)
3,CC(C)(Oc1ccc(C2CC2(Cl)Cl)cc1)C(=O)O (stereo unspecified),2.5% (active)
4,Fc1ccc(CN(C2=NCCN2)c2c(Cl)cccc2Cl)cc1,1.1% (active)
5,CC(C)c1ccc2c(c1)c(SC(C)(C)C)c(CC(C)(C)C(=O)O)n2Cc1ccc(Cl)cc1,8.9% (active)
6,COc1ccccc1N1CCN(CCN(C(=O)c2ccc(I)cc2)c2ccccn2)CC1,11.2% (active)
7,CC1(C)NC(=O)N(c2ccc([N+](=O)[O-])c(C(F)(F)F)c2)C1=O,-0.4%
8,C[C@@H]1C(=O)NC2=Nc3cccc(Cl)c3CN21,-4.6%
9,COc1cc(/C=C(\C#N)C(=O)Nc2nnc(C(F)(F)F)s2)ccc1OCc1ccc(C(F)(F)F)cc1C(F)(F)F,0.8% (active)
10,CC(=O)c1ccc(S(=O)(=O)NC(=O)NC2CCCCC2)cc1,-5.7%
11,C[C@@]1(C2CCCC2)Cc2cc(OCC(=O)O)c(Cl)c(Cl)c2C1=O,-4.6%
12,CCCCCCCCCCC/C=C\C(C)(C)/C=C\CCCC(=O)O,9.1% (active)
13,COC(=O)c1c(C)[nH]c(C)c1C(=O)c1ccccc1Cc1ccccc1,1.9% (active)
14,CC(C)(C=O)Cc1cc(C(C)(C)C)c(O)c(C(C)(C)C)c1,-0.1%
15,CC(=O)OCC1=C(C(=O)O)N2C(=O)[C@@H](NC(=O)Cc3cccs3)[C@H]2SC1,1% (active)
16,CC(C)C[C@H](NC(=O)[C@@H](O)[C@H](N)Cc1ccccc1)C(=O)O,0.1% (active)
17,OC(CN1CCC(Cc2ccc(F)cc2)CC1)c1ccc(Cl)cc1 (stereo unspecified),7.6% (active)
18,COCCOC(=O)C1=C(C)NC(C)=C(C(=O)OC/C=C/c2ccccc2)C1c1cccc([N+](=O)[O-])c1 (stereo unspecified),5.1% (active)
19,COc1cc(NS(C)(=O)=O)ccc1Nc1c2ccccc2nc2ccccc12,42.7% (active)
20,CC(=O)N[C@@H](CS)C(=O)O,1.8% (active)
21,O=[N+]([O-])c1cccc2cn[nH]c12,-7.7%
22,NC(=O)c1ncn([C@@H]2O[C@H](CO)[C@@H](O)[C@H]2O)n1,-3.1%
23,NCCCC(N)(C(=O)O)C(F)F (stereo unspecified),-2.3%
24,O.O.[NH2-].[NH2-].[NH2-].[NH2-].[NH2-].[NH2-].[NH2-].[NH2-].[NH2-].[NH2-].[NH2-].[NH2-].[NH2-].[NH2-].[Ru].[Ru].[Ru],20.7% (active)

row,SMILES,inhibition
1,CC1CNCCN1S(=O)(=O)c1cccc2cnccc12 (stereo unspecified),10.4% (active)
2,CCN(CC)CCNC(=O)c1cc(S(C)(=O)=O)ccc1OC,-3.2%
3,CC(=O)N[C@H](C(=O)O)C(C)(C)SN=O,-3.3%
4,O=NN(CCCl)C(=O)NCCCl,-3.4%
5,COC(=O)[C@@H](N)Cc1ccc(O)c(O)c1,1.3% (active)
6,COc1ccc(NC(=O)c2ccc(-c3ccc(-c4noc(C)n4)cc3C)cc2)cc1N1CCN(C)CC1,-1.1%
7,CN1CCN2c3ccccc3Cc3ccccc3C2C1 (stereo unspecified),-1.9%
8,C[C@H]1CC2C3CCC4=CC(=O)C=C[C@]4(C)[C@@]3(Cl)[C@@H](O)C[C@]2(C)[C@@]1(O)C(=O)CO (stereo partly specified),8.8% (active)
9,N[C@@H](COP(=O)(O)O)C(=O)O,-1.4%
10,CN(C(=O)CCCOc1ccc2[nH]c(=O)ccc2c1)C1CCCCC1,-1.6%
11,O=C1CC2(CCCC2)CC(=O)N1CCCCN1CCN(c2ncccn2)CC1,1.2% (active)
12,O=C(CCc1ccc(O)cc1)c1c(O)cc(O)cc1O,6.2% (active)
13,Clc1ccc(N2CCN(Cc3c[nH]c4ncccc34)CC2)cc1,24.1% (active)
14,N[C@@H](Cc1c[nH]c2ccc(O)cc12)C(=O)O,8.4% (active)
15,Clc1cccc(Cl)c1NC1=NCCN1,-1.9%
16,O=c1[nH]c2ccccc2c2ccccc12,-9.8%
17,O=c1cc(N2CCOCC2)oc2c(-c3ccccc3)cccc12,-2.2%
18,CN(C)CCC=C1c2ccccc2C=Cc2ccccc21,1% (active)
19,Cc1ccccc1C(OCCN(C)C)c1ccccc1 (stereo unspecified),-1.5%
20,NNc1nncc2ccccc12,26.1% (active)
21,C[C@H](O)C(=O)C1=Nc2c(nc(N)[nH]c2=O)NC1,0.2% (active)
22,Nc1nc2c(ncn2COCCO)c(=O)[nH]1,0%
23,CCCCS(=N)(=O)CC[C@H](N)C(=O)O (stereo partly specified),2.8% (active)
24,COc1cc([C@@H]2c3cc4c(cc3[C@@H](O[C@@H]3O[C@@H]5CO[C@@H](C)O[C@H]5[C@H](O)[C@H]3O)[C@H]3COC(=O)[C@H]23)OCO4)cc(OC)c1O,0%

row,SMILES,inhibition
1,CN(C)CC/C=C1\c2ccccc2COc2ccccc21,-3.1%
2,CN1CCN(C2=Nc3cc(Cl)ccc3Nc3ccccc32)CC1,22.2% (active)
3,Nc1nc2ccc(Cl)cc2c2nc(-c3ccco3)nn12,-0.2%
4,COc1ccc2c(c1OC)C(=O)O[C@@H]2[C@H]1c2c(cc3c(c2OC)OCO3)CCN1C,-4.2%
5,Cc1ccccc1N1C(=O)c2cc(S(N)(=O)=O)c(Cl)cc2NC1C (stereo unspecified),0.3% (active)
6,CCCNC(C)C(=O)Nc1ccccc1C (stereo unspecified),-4.7%
7,CC(C)NC[C@H](O)COc1cccc2ccccc12,-2.1%
8,NC1CONC1=O (stereo unspecified),-3.5%
9,N=C(N)c1ccc(OCCCCCOc2ccc(C(=N)N)cc2)cc1,1.1% (active)
10,Cc1cccc(C)c1OCC(C)N (stereo unspecified),-0.4%
11,CNCCNS(=O)(=O)c1cccc2cnccc12,-3%
12,CCCCCCCC/C=C\CCCCCCCC(=O)NCCc1ccc(O)c(O)c1,-7.8%
13,Cn1cnc2c1c(=O)[nH]c(=O)n2C,3.2% (active)
14,CCCn1c(=O)c2[nH]c(-c3ccc(S(=O)(=O)O)cc3)nc2n(CCC)c1=O,-0.7%
15,C[C@]12CCC(=O)C=C1CC[C@@H]1[C@@H]2[C@@H](O)C[C@@]2(C)[C@H]1CC[C@]2(O)C(=O)CO,-7.5%
16,NC(=O)c1cccc(N)c1,2.2% (active)
17,O=C(C1CCCCC1)N1CC(=O)N2CCc3ccccc3C2C1 (stereo unspecified),1.7% (active)
18,Nc1cc(=O)[nH]c(N)n1,2% (active)
19,O=C(O)C1CCNCC1,-2.2%
20,Cc1nc2ccccn2c(=O)c1CCN1CCC(C(=O)c2ccc(F)cc2)CC1,-1.4%
21,Brc1ccc([C@H]2CN3CCSC3=N2)cc1,6.2% (active)
22,CN1Cc2c(N)cccc2C(c2ccccc2)C1 (stereo unspecified),5.3% (active)
23,Cc1cc2c(cc1Cl)N(C(=O)Nc1ccnc3ccccc13)CC2,16.8% (active)
24,CCCn1c(=O)c2[nH]c(-c3ccc(OCC(=O)NCCN)cc3)nc2n(CCC)c1=O,0.5% (active)

row,SMILES,inhibition
1,CC1=C(/C=C/C(C)=C/C=C/C(C)=C\C(=O)O)C(C)(C)CCC1,-3%
2,Clc1nccc2c1ccc1ccccc12,-1.8%
3,Ic1ccc(N2CCN(Cc3c[nH]c4ncccc34)CC2)cc1,15.6% (active)
4,C=CC(N)CCC(=O)O (stereo unspecified),0.6% (active)
5,Fc1ccc([C@@H]2CCNC[C@H]2COc2ccc3c(c2)OCO3)cc1,-0.5%
6,COc1ccccc1OCC(O)CN1CCN(CC(=O)Nc2c(C)cccc2C)CC1 (stereo unspecified),3.9% (active)
7,CC1(C)CCC2=C(O1)c1ccccc1C(=O)C2=O,40.5% (active)
8,Fc1ccc(C(c2ccc(F)cc2)N2CCN(C/C=C/c3ccccc3)CC2)cc1,0.4% (active)
9,COc1ccc(Cc2nccc3cc(OC)c(OC)cc23)cc1OC,3.3% (active)
10,CN1C2CCC1CC(OC(=O)C(CO)c1ccccc1)C2 (stereo unspecified),3% (active)
11,O=C1c2c(O)cc(O)cc2OC(c2ccc(O)c(O)c2)C1O (stereo unspecified),9.8% (active)
12,O=C(O)CC1CCCc2ccccc2C1O (stereo unspecified),-2.6%
13,O=C(O)C1=CCCN(CCON=C(c2ccccc2)c2ccccc2)C1,1.1% (active)
14,O=C1c2ccccc2C(=O)c2c(NCCc3ccc(O)cc3)ccc(NCCc3ccc(O)cc3)c21,11% (active)
15,O=C(O)c1cc2cc(Cc3cccnc3)ccc2o1,-7.8%
16,C=C1C[C@@]23CC[C@H]4[C@@](C)(CCC[C@@]4(C)C(=O)OC4OC(CO)C(O)C(O)C4O)[C@@H]2CCC1(OC1OC(CO)C(O)C(O)C1OC1OC(CO)C(O)C(O)C1O)C3 (stereo partly specified),5.4% (active)
17,NCCC1CCCC(CCN)N1 (stereo unspecified),-5.7%
18,Cc1cn([C@H]2C=C[C@@H](CO)O2)c(=O)[nH]c1=O,0.2% (active)
19,O=C(O)CCc1ccc(NCc2cccc(Oc3ccccc3)c2)cc1,13.1% (active)
20,Nc1ccc(S(=O)(=O)Nc2ccnn2-c2ccccc2)cc1,-1.7%
21,CN(C)C(=O)C(CCN1CCC(O)(c2ccc(Cl)cc2)CC1)(c1ccccc1)c1ccccc1,-0.9%
22,Cc1[nH]c(=O)c(C#N)cc1-c1ccc2nccn2c1,7.1% (active)
23,COc1cc2nc(N(C)CCCNC(=O)C3CCCO3)nc(N)c2cc1OC (stereo unspecified),1.1% (active)
24,N[C@H](CO)C(=O)O,1.4% (active)
